The full data set covers some 7,900 targets. This sample favours those with a hit. About 0.6% of all pairs of compound and target were hits. Values without a mark were called inactive.
Legend:
Test in all cases: log2 fold change, soluble protein after heating vs DMSO (PISA); higher = thermal stabilisation; K562 cells, 10 uM, 30 min; active = over 0.2 and 3.5 SD of the protein, either way, in both replicates (recomputed)
saracatinib = compound: CN1CCN(CCOc2cc(OC3CCOCC3)c3c(Nc4c(Cl)ccc5c4OCO5)ncnc3c2)CC1 [saracatinib]
Summary of the method: (§1)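 K562 cells at 2×10^6 cells/mL were treated with 10 μM compound for 30 min. Aliquots were heated for 3 min across 48°C-58°C, pooled, and extracted in PBS with 0.5% NP-40 at 4°C; soluble protein was the supernatant after 21,000xg for 90 min. Soluble protein was quantified by TMTpro 16plex LC-MS/MS with channel sums equalised, and reported as log2 fold change in thermal stability against DMSO controls, with values from duplicates.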

sotrastaurin = compound: CN1CCN(c2nc(C3=C(c4c[nH]c5ccccc45)C(=O)NC3=O)c3ccccc3n2)CC1 [sotrastaurin]
Summary of the method: as §1

alvocidib = compound: CN1CC[C@H](c2c(O)cc(O)c3c(=O)cc(-c4ccccc4Cl)oc23)[C@H](O)C1 [alvocidib]
Summary of the method: as §1

Tubastatin A = compound: CN1CCc2c(c3ccccc3n2Cc2ccc(C(=O)NO)cc2)C1 [Tubastatin A]
Summary of the method: as §1

[1] = compound: CNC(=O)C1=CC=CC=C1NC2=NC(=NC=C2Cl)NC3=C(C=C(C=C3)N4CCOCC4)OC
Summary of the method: as §1

defactinib = compound: CNC(=O)c1ccc(Nc2ncc(C(F)(F)F)c(NCc3nccnc3N(C)S(C)(=O)=O)n2)cc1 [defactinib]
Summary of the method: as §1

rucaparib = compound: CNCc1ccc(-c2[nH]c3cc(F)cc4c3c2CCNC4=O)cc1 [rucaparib]
Summary of the method: as §1

[2] = compound: CNc1nc(-c2ccc3c(N)n[nH]c3c2)cc(N2C[C@@H](C(=O)NC3CCCCC3)CC[C@H]2C)n1
Summary of the method: as §1

encorafenib = compound: COC(=O)N[C@@H](C)CNc1nccc(-c2cn(C(C)C)nc2-c2cc(Cl)cc(NS(C)(=O)=O)c2F)n1 [encorafenib]
Summary of the method: as §1

[3] = compound: COC(=O)[C@H](CCSC)NC(=O)C1=C(C=C(C=C1)NC[C@H](CS)N)C2=CC=CC=C2
Summary of the method: as §1

UniProt P51148, sequence (P51148 whole entry, looked up): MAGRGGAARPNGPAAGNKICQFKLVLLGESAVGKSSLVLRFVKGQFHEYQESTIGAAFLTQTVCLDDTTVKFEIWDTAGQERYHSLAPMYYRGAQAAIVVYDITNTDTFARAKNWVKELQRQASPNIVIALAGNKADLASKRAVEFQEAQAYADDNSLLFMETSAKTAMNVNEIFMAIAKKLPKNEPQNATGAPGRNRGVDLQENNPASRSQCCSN
UniProt P58004, sequence (P58004 whole entry, looked up): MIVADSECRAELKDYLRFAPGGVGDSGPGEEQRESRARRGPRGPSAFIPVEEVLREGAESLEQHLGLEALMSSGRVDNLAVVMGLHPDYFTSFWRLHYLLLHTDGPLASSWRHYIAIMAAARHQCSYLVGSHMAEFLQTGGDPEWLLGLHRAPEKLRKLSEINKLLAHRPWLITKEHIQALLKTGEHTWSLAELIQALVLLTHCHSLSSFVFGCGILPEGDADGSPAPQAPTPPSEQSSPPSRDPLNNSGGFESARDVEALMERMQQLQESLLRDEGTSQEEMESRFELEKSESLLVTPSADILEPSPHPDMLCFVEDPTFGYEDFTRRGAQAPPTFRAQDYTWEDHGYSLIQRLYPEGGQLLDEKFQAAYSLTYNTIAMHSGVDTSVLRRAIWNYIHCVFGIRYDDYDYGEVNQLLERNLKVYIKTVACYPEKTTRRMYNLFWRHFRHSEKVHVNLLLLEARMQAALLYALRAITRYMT
UniProt P61586, sequence (P61586 whole entry, looked up): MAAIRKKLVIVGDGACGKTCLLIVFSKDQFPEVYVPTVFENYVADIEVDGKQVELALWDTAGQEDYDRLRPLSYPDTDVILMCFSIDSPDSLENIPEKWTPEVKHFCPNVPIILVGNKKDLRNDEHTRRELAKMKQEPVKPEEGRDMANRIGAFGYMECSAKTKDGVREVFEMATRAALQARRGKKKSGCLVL
UniProt Q8NBJ9, sequence (Q8NBJ9 whole entry, looked up): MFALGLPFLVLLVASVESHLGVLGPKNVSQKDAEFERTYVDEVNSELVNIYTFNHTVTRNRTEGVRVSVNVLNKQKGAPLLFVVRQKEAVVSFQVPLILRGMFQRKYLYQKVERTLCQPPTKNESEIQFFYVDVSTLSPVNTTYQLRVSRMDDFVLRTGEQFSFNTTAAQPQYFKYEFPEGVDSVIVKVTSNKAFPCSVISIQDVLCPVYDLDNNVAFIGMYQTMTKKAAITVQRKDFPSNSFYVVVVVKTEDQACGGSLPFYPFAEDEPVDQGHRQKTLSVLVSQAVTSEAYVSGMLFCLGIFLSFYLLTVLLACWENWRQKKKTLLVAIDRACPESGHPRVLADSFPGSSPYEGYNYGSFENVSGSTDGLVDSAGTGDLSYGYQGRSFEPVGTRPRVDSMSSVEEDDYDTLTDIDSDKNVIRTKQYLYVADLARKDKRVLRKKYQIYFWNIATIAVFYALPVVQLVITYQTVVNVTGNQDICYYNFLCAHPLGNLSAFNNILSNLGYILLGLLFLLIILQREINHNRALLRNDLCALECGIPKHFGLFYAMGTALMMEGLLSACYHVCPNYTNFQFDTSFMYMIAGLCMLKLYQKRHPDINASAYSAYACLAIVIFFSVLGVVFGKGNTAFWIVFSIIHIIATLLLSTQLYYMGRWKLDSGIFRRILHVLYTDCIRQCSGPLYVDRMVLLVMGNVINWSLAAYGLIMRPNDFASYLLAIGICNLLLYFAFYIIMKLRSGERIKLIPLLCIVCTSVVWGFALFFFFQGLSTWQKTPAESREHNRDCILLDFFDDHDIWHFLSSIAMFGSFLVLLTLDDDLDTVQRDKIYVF
UniProt Q96ER3, sequence (Q96ER3 whole entry, looked up): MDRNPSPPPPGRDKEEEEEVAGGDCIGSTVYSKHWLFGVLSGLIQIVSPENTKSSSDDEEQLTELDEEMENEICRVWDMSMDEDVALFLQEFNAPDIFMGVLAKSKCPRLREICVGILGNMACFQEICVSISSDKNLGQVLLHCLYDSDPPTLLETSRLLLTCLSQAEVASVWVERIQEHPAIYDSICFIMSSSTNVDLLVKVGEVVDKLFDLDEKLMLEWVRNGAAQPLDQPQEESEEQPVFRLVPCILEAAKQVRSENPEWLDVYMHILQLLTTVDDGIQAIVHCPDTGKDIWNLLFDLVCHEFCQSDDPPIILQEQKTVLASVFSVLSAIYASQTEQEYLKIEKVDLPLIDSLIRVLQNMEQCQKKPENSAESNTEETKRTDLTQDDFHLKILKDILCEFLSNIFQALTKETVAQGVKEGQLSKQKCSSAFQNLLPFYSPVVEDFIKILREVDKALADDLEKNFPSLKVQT
UniProt Q96EE3, sequence (Q96EE3 whole entry, looked up): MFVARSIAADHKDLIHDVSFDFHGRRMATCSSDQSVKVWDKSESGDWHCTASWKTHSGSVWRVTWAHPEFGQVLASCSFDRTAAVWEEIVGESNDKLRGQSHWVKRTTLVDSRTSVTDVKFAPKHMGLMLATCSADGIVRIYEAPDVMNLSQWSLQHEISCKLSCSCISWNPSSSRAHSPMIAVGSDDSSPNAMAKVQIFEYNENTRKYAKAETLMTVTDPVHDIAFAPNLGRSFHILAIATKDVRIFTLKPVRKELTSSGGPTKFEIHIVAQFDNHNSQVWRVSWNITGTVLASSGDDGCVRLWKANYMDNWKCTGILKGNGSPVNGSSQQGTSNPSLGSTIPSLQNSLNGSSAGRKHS
UniProt Q9H6H4, sequence (Q9H6H4 whole entry, looked up): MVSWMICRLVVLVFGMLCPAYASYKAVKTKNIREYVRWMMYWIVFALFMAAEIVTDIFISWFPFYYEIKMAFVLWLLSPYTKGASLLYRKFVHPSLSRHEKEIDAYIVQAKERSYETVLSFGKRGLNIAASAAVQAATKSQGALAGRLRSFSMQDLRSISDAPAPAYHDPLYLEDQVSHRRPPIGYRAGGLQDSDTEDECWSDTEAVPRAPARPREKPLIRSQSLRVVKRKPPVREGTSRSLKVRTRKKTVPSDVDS
UniProt Q9NTZ6, sequence (Q9NTZ6 whole entry, looked up): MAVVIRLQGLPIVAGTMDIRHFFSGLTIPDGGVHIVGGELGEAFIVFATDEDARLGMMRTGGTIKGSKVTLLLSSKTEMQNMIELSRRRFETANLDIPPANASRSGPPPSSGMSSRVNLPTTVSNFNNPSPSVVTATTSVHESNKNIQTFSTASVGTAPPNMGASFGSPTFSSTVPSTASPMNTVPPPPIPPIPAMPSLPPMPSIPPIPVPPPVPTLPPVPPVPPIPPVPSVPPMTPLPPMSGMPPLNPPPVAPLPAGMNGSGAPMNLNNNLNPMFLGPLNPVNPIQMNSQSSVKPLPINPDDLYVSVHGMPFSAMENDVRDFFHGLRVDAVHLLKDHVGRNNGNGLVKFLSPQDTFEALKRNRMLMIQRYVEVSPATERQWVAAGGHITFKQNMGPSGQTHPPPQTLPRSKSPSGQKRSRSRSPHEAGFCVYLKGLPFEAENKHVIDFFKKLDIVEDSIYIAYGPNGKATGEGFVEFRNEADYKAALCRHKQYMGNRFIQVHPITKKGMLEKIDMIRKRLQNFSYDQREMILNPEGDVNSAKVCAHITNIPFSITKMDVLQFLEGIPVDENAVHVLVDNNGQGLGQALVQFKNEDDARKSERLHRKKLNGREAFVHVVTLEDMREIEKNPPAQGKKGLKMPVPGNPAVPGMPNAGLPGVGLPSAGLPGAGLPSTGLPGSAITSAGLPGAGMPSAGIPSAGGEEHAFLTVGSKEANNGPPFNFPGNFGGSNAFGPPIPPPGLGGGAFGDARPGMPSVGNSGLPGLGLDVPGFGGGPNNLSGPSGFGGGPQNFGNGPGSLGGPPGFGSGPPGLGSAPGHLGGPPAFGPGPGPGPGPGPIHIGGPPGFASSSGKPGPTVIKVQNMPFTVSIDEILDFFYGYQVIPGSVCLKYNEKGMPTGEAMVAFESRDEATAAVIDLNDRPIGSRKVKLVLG
UniProt Q8WXD2, sequence (Q8WXD2 whole entry, looked up): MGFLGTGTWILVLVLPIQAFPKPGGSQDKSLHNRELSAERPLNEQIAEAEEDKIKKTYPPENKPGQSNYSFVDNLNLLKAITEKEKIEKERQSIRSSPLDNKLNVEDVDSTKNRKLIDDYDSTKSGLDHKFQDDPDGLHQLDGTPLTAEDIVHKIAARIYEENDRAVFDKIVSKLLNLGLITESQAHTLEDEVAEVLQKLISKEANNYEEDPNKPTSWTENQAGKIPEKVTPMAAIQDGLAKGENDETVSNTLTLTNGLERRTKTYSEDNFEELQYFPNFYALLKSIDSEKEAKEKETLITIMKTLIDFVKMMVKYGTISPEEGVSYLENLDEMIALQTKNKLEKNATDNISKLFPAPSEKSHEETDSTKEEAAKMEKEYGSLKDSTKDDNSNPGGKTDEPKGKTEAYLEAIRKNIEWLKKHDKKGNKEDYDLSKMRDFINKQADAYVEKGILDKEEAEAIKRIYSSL
UniProt Q8IXJ6, sequence (Q8IXJ6 whole entry, looked up): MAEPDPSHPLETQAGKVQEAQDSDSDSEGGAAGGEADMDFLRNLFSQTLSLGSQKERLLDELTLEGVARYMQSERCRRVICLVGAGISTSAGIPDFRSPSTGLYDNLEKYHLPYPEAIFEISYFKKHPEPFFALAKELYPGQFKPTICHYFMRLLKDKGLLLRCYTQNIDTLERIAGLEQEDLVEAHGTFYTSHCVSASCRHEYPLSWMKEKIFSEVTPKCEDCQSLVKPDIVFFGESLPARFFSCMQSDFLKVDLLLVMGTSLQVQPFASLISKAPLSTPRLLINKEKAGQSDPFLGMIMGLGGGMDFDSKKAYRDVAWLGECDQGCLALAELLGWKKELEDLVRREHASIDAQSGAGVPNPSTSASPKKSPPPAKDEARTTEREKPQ
UniProt Q15287, sequence (Q15287 whole entry, looked up): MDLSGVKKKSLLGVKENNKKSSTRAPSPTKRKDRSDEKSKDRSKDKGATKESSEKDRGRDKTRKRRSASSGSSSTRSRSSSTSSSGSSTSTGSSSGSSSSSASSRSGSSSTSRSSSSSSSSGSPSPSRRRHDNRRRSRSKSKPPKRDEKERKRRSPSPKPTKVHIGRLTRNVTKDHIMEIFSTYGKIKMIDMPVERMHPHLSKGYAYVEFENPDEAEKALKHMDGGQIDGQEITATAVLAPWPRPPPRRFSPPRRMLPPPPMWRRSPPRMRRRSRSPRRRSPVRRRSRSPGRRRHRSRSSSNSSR

Target | log2 fold change (saracatinib) | log2 fold change (sotrastaurin) | log2 fold change (alvocidib) | log2 fold change (Tubastatin A) | log2 fold change [1] | log2 fold change (defactinib) | log2 fold change (rucaparib) | log2 fold change [2] | log2 fold change (encorafenib) | log2 fold change [3]
RRS1 (UniProt Q15050) | -0.079 | -0.001 | 0.302 | 0.071 | 0.009 | 0.688 | 0.488 | 0.109 | 0.166 | 0.047
RCC1 isoform 2 (UniProt P18754) | -0.076 | -0.049 | -0.234 | 0.164 | -0.083 | -0.224 | -0.008 | 0.146 | 0.045 | -0.07
REEP4 (UniProt Q9H6H4) | 0.047 | -0.068 | 0.034 | 0.018 | -0.122 | 0.008 | 0.086 | -0.014 | -0.013 | -0.01
SEC16A isoform 5 (UniProt O15027) | -0.08 | -0.049 | 0.028 | 0.052 | -0.085 | -0.016 | 0.22 | 0.09 | 0.119 | -0.018
RPS5 (UniProt P46782) | -0.038 | 0.018 | 0.167 | 0.084 | 0.065 | 0.121 | 0.096 | 0.103 | 0.054 | -0.026
SCG3 (UniProt Q8WXD2) | 0.191 | 0.038 | 0.106 | 0.021 | 0.091 | -0.163 | 0.046 | -0.113 | -0.069 | 0.062
RPS3 (UniProt P23396) | -0.03 | 0.031 | 0.201 | 0.094 | 0.082 | 0.208 | 0.097 | 0.04 | 0.045 | 0.002
RNASET2 (UniProt O00584) | 0.009 | 0.01 | 0.077 | 0.003 | -0.031 | -0.004 | -0.163 | -0.067 | 0.015 | -0.002
RDH10 (UniProt Q8IZV5) | 0.005 | 0.016 | -0.043 | 0.04 | 0.068 | -0.002 | -0.034 | 0.072 | -0.011 | -0.063
SEH1L isoform 1 (UniProt Q96EE3) | 0.009 | -0.022 | 0.018 | -0.015 | -0.029 | -0.012 | -0.016 | -0.053 | 0.025 | -0.007
RAB5C isoform 2 (UniProt P51148) | 0.08 | -0.011 | 0.011 | 0.013 | -0.013 | -0.011 | -0.02 | 0.003 | -0.039 | 0.017
RPS14 (UniProt P62263) | 0.027 | -0.003 | 0.166 | 0.123 | 0.056 | 0.113 | 0.107 | 0.069 | 0.013 | -0.084
SAAL1 (UniProt Q96ER3) | 0.001 | -0.044 | 0.355 (active) | -0.089 | 0.042 | 0.203 | 0.031 | -0.069 | 0.017 | -0.031
RHOA (UniProt P61586) | 0.079 | -0.025 | 0.018 | -0.025 | -0.029 | 0 | 0.074 | 0.012 | -0.126 | 0.08
RPS15 (UniProt P62841) | -0.02 | 0.07 | 0.325 | 0.087 | 0.04 | 0.233 | 0.226 | 0.061 | 0.028 | 0.06
SESN2 (UniProt P58004) | -0.009 | -0.222 | -0.147 | 0.131 | 0.039 | -0.229 | 0.044 | 0.09 | 0.041 | -0.121
RB1CC1 (UniProt Q8TDY2) | -0.065 | -0.108 | -0.025 | 0.117 | -0.051 | -0.042 | 0.09 | 0.049 | -0.104 | -0.025
RBM12 (UniProt Q9NTZ6) | -0.04 | -0.12 | -0.191 | 0.074 | 0.008 | -0.27 | -0.109 | -0.02 | 0.061 | -0.052
RAD50 isoform 2 (UniProt Q92878) | 0.012 | -0.024 | -0.084 | -0.025 | 0 | -0.103 | 0.006 | 0.006 | 0.008 | -0.019
SIRT2 (UniProt Q8IXJ6) | 0.031 | 0.136 | -0.023 | -0.015 | -0.038 | -0.015 | -0.033 | 0.181 | 0.014 | 0.025
RPS6KA2 isoform 2 (UniProt Q15349) | 0 | -0.049 | -0.019 | -0.01 | -0.422 (active) | -0.209 | -0.049 | -0.08 | 0.014 | -0.009
RNPS1 (UniProt Q15287) | 0.036 | 0.013 | -0.016 | 0.107 | -0.243 | -0.067 | 0.023 | -0.026 | -0.033 | -0.019
RETSAT (UniProt Q6NUM9) | -0.088 | 0.054 | 0.03 | 0.185 | 0.02 | -0.05 | -0.001 | -0.014 | 0.012 | -0.075
RUFY1 (UniProt Q96T51) | -0.037 | -0.174 | -0.041 | -0.012 | 0.045 | -0.071 | 0.032 | -0.09 | 0.077 | -0.02
RPS19 (UniProt P39019) | -0.024 | 0.001 | 0.178 | 0.089 | 0.07 | 0.167 | 0.136 | 0.064 | 0.028 | -0.004
ROCK1 (UniProt Q13464) | -0.006 | -0.056 | -0.052 | -0.009 | -0.016 | -0.023 | 0.021 | 0.122 | 0.031 | -0.015
SIDT2 isoform 2 (UniProt Q8NBJ9) | 0.08 | 0.024 | 0.047 | -0.083 | 0.104 | -0.064 | -0.002 | -0.088 | -0.053 | -0.176
